Most compounds without a hit are left out; they make up all but 3.3% or so of the library.
BoNT-F LC inh: BoNT F light chain protease inhibition | hit rate 0.22% among 360,000 | Multiplex microsphere protease cleavage assay, flow cytometry | inhibition, % at 10 µM; in the data active means inhibition above about 35%, passing the limit was not always enough; inconclusive means no clear call, values can overlap the other calls; further: plate controls were buffer without enzyme for full effect and enzyme alone for no effect
Autofluor counter: flagged as autofluorescent in microsphere protease counterscreen; compound autofluorescence counterscreen, microsphere flow cytometry; stronger effect = higher value; fluorescence intensity (test concentration not listed); hit rate 3.1% among 360,000; AID 624483; in the data active means fluorescence intensity above about 16000; inconclusive means no clear call, values can overlap the other calls
BoNT A protease: inhibitors of Botulinum neurotoxin A light chain protease; multiplex microsphere protease substrate cleavage, flow cytometry; inhibition, % at 10 µM; hit rate 0.17% among 360,000; AID 588499; further: plate controls were buffer without enzyme for full effect and enzyme alone for no effect
MazF activator: increases E. coli MazEF RNase cleavage of RNA; AID 504720; FAM/BHQ RNA-DNA oligo cleavage fluorescence, 5 h; P0AE70; activation, % at 20 µM; hit rate 0.32% among 350,000; in the data active means activation above about 50%
PriA SSB inh: blocks PriA binding to SSB C-terminal tail | AlphaScreen SSBct-PriA binding, biotinylated peptide | inhibition, % at 33 µM | AID 1272365 | hit rate 0.6% among 430,000; in the data active means inhibition mostly above about 37%, no sharp cut-off; inactive means mostly below about 20%;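 further: plate controls were negative control peptide for no effect and reference peptide for full effect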
Anthrax LF prot: blocks Bacillus anthracis lethal factor protease. P15917. multiplex microsphere protease cleavage assay, LF. inhibition, % at 10 µM. hit rate 0.12% among 360,000; further: plate controls were buffer without enzyme for full effect and enzyme alone for no effect
Target sequence (P15917 whole entry, looked up): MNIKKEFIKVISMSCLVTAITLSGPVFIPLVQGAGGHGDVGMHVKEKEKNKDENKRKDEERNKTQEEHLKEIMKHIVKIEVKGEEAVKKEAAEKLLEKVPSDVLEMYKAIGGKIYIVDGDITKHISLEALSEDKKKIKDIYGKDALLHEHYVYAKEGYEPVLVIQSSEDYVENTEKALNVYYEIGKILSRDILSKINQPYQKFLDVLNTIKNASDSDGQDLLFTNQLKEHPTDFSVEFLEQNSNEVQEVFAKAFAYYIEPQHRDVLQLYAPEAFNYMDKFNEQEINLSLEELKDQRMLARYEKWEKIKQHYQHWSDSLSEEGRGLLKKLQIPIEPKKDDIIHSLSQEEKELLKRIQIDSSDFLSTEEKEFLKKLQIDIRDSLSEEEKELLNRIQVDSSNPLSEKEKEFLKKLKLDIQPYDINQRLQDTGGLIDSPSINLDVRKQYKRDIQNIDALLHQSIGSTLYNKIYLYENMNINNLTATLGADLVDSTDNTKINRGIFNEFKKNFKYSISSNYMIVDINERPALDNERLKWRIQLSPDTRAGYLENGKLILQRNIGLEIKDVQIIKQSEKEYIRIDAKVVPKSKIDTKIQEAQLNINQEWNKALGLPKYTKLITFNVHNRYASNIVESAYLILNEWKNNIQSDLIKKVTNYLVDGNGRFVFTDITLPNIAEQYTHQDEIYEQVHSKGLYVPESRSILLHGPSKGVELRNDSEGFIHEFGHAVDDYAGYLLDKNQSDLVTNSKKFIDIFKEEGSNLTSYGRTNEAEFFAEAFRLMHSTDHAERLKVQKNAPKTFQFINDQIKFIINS
An asterisk follows results filed as active. Unless noted, no stated cut-off is given here; in the data, active means inhibition above about 30%; inconclusive means no clear call, values can overlap the other calls; inactive means below that.

O=C(COC(=O)C1CC2C=CC1C2)Nc1ccc2c(c1)OC(F)(F)O2 (configuration not stated) was read as BoNT-F LC inh 1.2, Autofluor counter 16493*, BoNT A protease 0.2, MazF activator 2.8, PriA SSB inh -16.8 and Anthrax LF prot -1.2.
`CN1\C(=C/C=C/C=C/C=[N+](C)C)C(C)(C)c2ccccc21` gave BoNT-F LC inh inconclusive, Autofluor counter 3486, BoNT A protease inconclusive, MazF activator 477.0* and Anthrax LF prot inconclusive.
Screening COC(=O)c1ccccc1NC(=O)N1c2ccccc2CC1C (configuration not stated) returned BoNT-F LC inh 2.4, Autofluor counter 20425*, BoNT A protease inconclusive, MazF activator 7.3, PriA SSB inh -46.7 and Anthrax LF prot -2.8.
Screening O=C(CCCCCn1c(=S)[nH]c2ccccc2c1=O)NCc1ccc2c(c1)OCO2 returned BoNT-F LC inh -4.1, Autofluor counter 23096*, BoNT A protease -2.9, MazF activator 2.4, PriA SSB inh -17.6 and Anthrax LF prot -1.6.
For C=Cc1ccc(CN2CCCN(Cc3ccc(Cl)cc3)S2(=O)=O)cc1 the results were BoNT-F LC inh -11.7, Autofluor counter 4051, BoNT A protease -0.4, MazF activator 1.1, PriA SSB inh 0.9 and Anthrax LF prot -10.4.
C=CCNC(=S)NNC(=O)c1cccc2ccccc12 was read as BoNT-F LC inh -1.4, Autofluor counter 21284*, BoNT A protease -1.3, MazF activator 5.6, PriA SSB inh -5.9 and Anthrax LF prot -3.0.
Screening COc1cc(OC)cc(C(=O)N2CCN(C3CCCCC3)CC2)c1 returned BoNT-F LC inh 4.9, Autofluor counter 3788, BoNT A protease -0.6, MazF activator 2.4, PriA SSB inh -2.7 and Anthrax LF prot -3.4.
`CCN(Cc1ccccc1)Cc1c(C)[nH]c2c(C)c(C)ccc2c1=O` gave BoNT-F LC inh -3.8, Autofluor counter 20905*, BoNT A protease inconclusive, MazF activator 9.0, PriA SSB inh -5.7 and Anthrax LF prot -4.3.
`COC(=O)c1c(C)n(Cc2ccco2)c2ccc(O)cc12` gave BoNT-F LC inh -9.1, Autofluor counter 24915*, BoNT A protease -7.6, MazF activator 1.1, PriA SSB inh 15.1 and Anthrax LF prot -1.9.
`CSc1nc2nccc(/C=C\c3ccccc3)n2n1` gave BoNT-F LC inh 2.0, Autofluor counter 21761*, BoNT A protease inconclusive, MazF activator -0.3, PriA SSB inh -10.8 and Anthrax LF prot -1.1.
`Cc1ccccc1-c1nc(C)c(CNC(=O)Cc2ccccc2F)s1` gave PriA SSB inh -1.0.
For C=CCN(c1ccc(C(=O)NCCc2ccccc2)cc1)S(C)(=O)=O the results were BoNT-F LC inh -0.2, Autofluor counter 16236*, BoNT A protease 1.4, MazF activator 1.5, PriA SSB inh -13.6 and Anthrax LF prot 1.2.
CN(C)CCCNCCCNC(=O)/C(=N\O)c1ccccn1 was read as BoNT-F LC inh -3.4, Autofluor counter 22814*, BoNT A protease inconclusive, MazF activator 1.9 and Anthrax LF prot 0.1.
O=C(CCc1ccccc1Br)N1CC(N2C(=O)CCC2=O)C1 was read as PriA SSB inh -13.0.
COc1cccc(C2=NN(C(=O)c3ccco3)C(c3cccc([N+](=O)[O-])c3)C2)c1 (configuration not stated) was read as PriA SSB inh -6.0.
For N#CCCCSc1ncccc1-c1nc2ccccc2[nH]1 the results were BoNT-F LC inh 1.4, Autofluor counter 19935*, BoNT A protease 1.5, MazF activator 1.6, PriA SSB inh 11.0 and Anthrax LF prot -5.3.
For Cc1nn(Cc2c(F)c(F)c(F)c(F)c2F)c(C)c1NC(=O)c1c([N+](=O)[O-])cnn1C the results were BoNT-F LC inh 1.8, Autofluor counter 22419*, BoNT A protease 2.1, MazF activator 2.4, PriA SSB inh -11.5 and Anthrax LF prot -4.1.
`CCS(=O)(=O)C1CN(S(=O)(=O)c2cnn(C)c2)C1` gave PriA SSB inh -7.0.
Screening O=C(Oc1c(-c2ccccc2)c(=O)n2c3c(cccc13)CC2)c1ccccc1 returned BoNT-F LC inh -37.7, Autofluor counter 4779, BoNT A protease -10.7, MazF activator 4.3, PriA SSB inh -2.4 and Anthrax LF prot -9.8.
COc1cccc(C2=NO[C@@H]3C(=O)N(Cc4ccccc4)C(=O)[C@H]23)c1OC was read as BoNT-F LC inh -8.0, Autofluor counter 8668, BoNT A protease -0.4, MazF activator 2.7, PriA SSB inh -7.6 and Anthrax LF prot -6.1.
`CCCCn1c(=O)[nH]c(=O)c2c1nc(-c1cccc(OC)c1)n2C` gave BoNT-F LC inh -25.1, Autofluor counter 4241, BoNT A protease -6.4, MazF activator -36.0, PriA SSB inh 2.5 and Anthrax LF prot -7.4.
Screening COc1cc(C(=O)NCCC(=O)NCCCN2CCCCC2C)cc(OC)c1OC (configuration not stated) returned BoNT-F LC inh -4.3, Autofluor counter 24313*, BoNT A protease -2.0, MazF activator -18.0, PriA SSB inh -9.9 and Anthrax LF prot -4.4.
`Cc1ccc(S(=O)(=O)N(C)c2ccc(C(=O)NCc3cccnc3)cc2)cc1` gave BoNT-F LC inh -1.2, Autofluor counter inconclusive, BoNT A protease -3.4, MazF activator 0.9, PriA SSB inh 39.2* and Anthrax LF prot 6.8.
`CCc1ccc(CNC(=O)c2cc(-c3sc(C)nc3C)[nH]n2)cc1` gave PriA SSB inh -2.0.
For N#Cc1ccc(CN2CCN(C(=O)c3ccccc3)CC2)c(Cl)c1 the results were BoNT-F LC inh -6.7, Autofluor counter 21609*, BoNT A protease inconclusive, MazF activator -2.2, PriA SSB inh -11.6 and Anthrax LF prot -4.3.
For Cc1cccc(-n2c(CNC(=O)COc3ccccc3)nnc2SCC(=O)Nc2nccs2)c1 the results were BoNT-F LC inh -13.4, Autofluor counter 3409, BoNT A protease -1.5, MazF activator 1.9, PriA SSB inh -3.2 and Anthrax LF prot 1.1.
For CCc1ccc(CCC(=O)Nc2nnc(C)s2)o1 the results were BoNT-F LC inh -1.6, Autofluor counter 20941*, BoNT A protease inconclusive, MazF activator -2.7, PriA SSB inh -9.8 and Anthrax LF prot 0.2.
Screening Cc1nn(CCc2n[nH]c(=S)n2-c2ccc(F)cc2)c(C)c1[N+](=O)[O-] returned BoNT-F LC inh -2.2, Autofluor counter 10625, BoNT A protease -0.2, MazF activator -2.4, PriA SSB inh -5.4 and Anthrax LF prot -4.8.
Screening CC(C)N1C(=O)CCC1C(=O)NC1CCCC1 (configuration not stated) returned BoNT-F LC inh 9.0, Autofluor counter 20690*, BoNT A protease 6.5, MazF activator -1.7, PriA SSB inh -8.5 and Anthrax LF prot -3.7.
CS(=O)(=O)N1CCN(C(=O)c2coc(NC(=O)c3cnccn3)n2)CC1 was read as PriA SSB inh 20.0.
`O=C(O)CC(Cn1[nH]nnc1=S)c1ccccc1` (configuration not stated) gave BoNT-F LC inh 0.0, Autofluor counter 22296*, BoNT A protease inconclusive, MazF activator -1.4, PriA SSB inh -12.8 and Anthrax LF prot 0.7.
`CCOc1ccccc1NC(=O)c1ccc(S(=O)(=O)N(C)c2ccccc2)cc1` gave BoNT-F LC inh -7.9, Autofluor counter 3483, BoNT A protease -0.4, MazF activator 0.1, PriA SSB inh -14.0 and Anthrax LF prot -13.2.
